# Experimental data: PubChem BioAssay (NCATS)
# Values joined by “and” are separate entries in the source; they are usually repeats but may differ in a detail not shown here. Equal entries are not always repeated. Results filed as inconclusive are left out. More than one record can exist for a structure, and the calls need not agree. Values without a mark were called inactive. Active and inactive are the calls of the source. The call rests on the fitted dose curve; in most records, active means well fitted inhibition curve with a large enough effect; inconclusive means small, poorly fitted or top-dose-only effect; inactive means flat fitted curve, though single readings scatter.
# System: NIH3T3
# Experiment: Cytotoxic Profiling of Annotated Libraries Using Quantitative High-Throughput Screening (AID 1296008); further: nearly all actives have a fitted effect of over 60% in size
# Conditions: Five cell lines viability, CellTiter-Glo ATP luminescence, 48-72 h; max response: active compounds read low
# In short: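 Cells exposed to compounds for 48 or 72 hr at 37 degrees Celsius. Viability read as ATP-coupled luminescence with CellTiter-Glo after 10 min at room temperature.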
# On the % scale 0 is the no-effect control and ±100 the full control effect; potency means the concentration at half of the fitted maximal effect.
SMILES,max response,Potency
CCN1CCN(Cc2ccc(NC(=O)Nc3ccc(Oc4cc(NC)ncn4)cc3)cc2C(F)(F)F)CC1,-75.2%,
C/C=C1\[C@H](OC2OC(COC3OC(CO)C(O)C(O)C3O)C(O)C(O)C2O)OC=C(C(=O)OC)[C@H]1CC(=O)OCCc1ccc(O)cc1 (stereo not given in full),-38.2%,
C[C@H]1CC(=O)Nc2cccc(-c3cnn(C(C)(C)C)c3)c2N1,-7.27%,
C/C=C/c1ccc2c(c1)[C@@H](C)[C@H](c1ccc(O)cc1)O2,3.14%,
CC(C)C(C(=O)N(C)C(C)C(N)=O)N(C)C(=O)C1CCCN1C(=O)/C=C/C=C/C(O)C(C)O (stereo not given),2.29%,
O=C(CSc1nc2c(c(=O)n1-c1ccccc1)SCC2)Nc1ccc(-c2ccccc2)cn1,,0.058 µM (active)
COc1c2ccoc2cc2oc(CO[C@@H]3O[C@H](CO)[C@@H](O)[C@H](O)[C@H]3O)cc(=O)c12,-8.92%,
COc1cc2c(cc1OC)-c1[nH]nc(Nc3cccc(F)c3)c1C2,,0.731 µM (active)
CNC(=O)c1ccccc1Nc1nc(Nc2ccc(N3CCNCC3)cc2)ncc1Cl,,0.082 µM (active)
Cc1cc(-c2cc(O)ccc2Cl)cc2nnc(Nc3ccc(OCCN4CCCC4)cc3)nc12,,11.6 µM (active)
NC(=O)c1csc(C2OC(CO)C(O)C2O)n1 (stereo not given),-7.35%,
CN=C(N)NCCCCC/C=C(/C)CC(C)C1OC(=O)C(C)C(O)/C=C/C(C)C(O)CC(O)C(C)C(O)CCC(C)C(O)CC2(O)OC(CC(OC(=O)CC(=O)O)CC(O)CC(O)C(C)C(O)/C(C)=C/CCC1C)CC(O)C2O (stereo not given),1.75%,
Nc1ccc(-c2cccc3c(=O)cc(N4CCOCC4)oc23)cc1,,8.2 µM (active)
CC(C)(C)C(=O)CN1C(=O)[C@H](NC(=O)Nc2cccc(C(=O)O)c2)CN(C2CCCCC2)c2ccccc21,1.3%,
CC(C)=CCC/C(C)=C/CO[C@@H]1O[C@H](CO)[C@@H](OC(=O)/C=C/c2ccc(O)cc2)[C@H](O[C@@H]2O[C@@H](C)[C@H](O)[C@@H](O)[C@H]2O)[C@H]1O,-7.03%,
CC1CCC2C(C)(C)[C@@H](O)CC[C@]2(C)C12Cc1c(O)cc3c(c1O2)CN(C(CCC(=O)O)C(=O)O)C3=O (stereo not given in full),-1.29%,
CCC(C)C(=O)OC1CC(O)C23C4OCC5(C(O)CC2C1(C)C(O)O4)C3C(=O)C(O)C1(C)C(O)(c2ccoc2)CC2OC251 (stereo not given),,3.06 µM (active)
CN[C@@H]1[C@H](O[C@H]2[C@H](O[C@@H]3[C@@H](O)[C@H](O)[C@@H](N=C(N)N)[C@H](O)[C@H]3N=C(N)N)O[C@@H](C)[C@]2(O)C=O)O[C@@H](CO)[C@H](O)[C@H]1O,-1.39%,
CC(C)(O)CC(CO)NC(=O)CC(O)CC(=O)Cc1ccccc1 (stereo not given),2.22%,
O=C1NC(Cc2c[nH]c3ccccc23)C(=O)NC1Cc1cnc[nH]1 (stereo not given),3.67%,

SMILES,max response,Potency
COc1ccc(CNC(=O)c2sc3nc(C)cc(C)c3c2N)cc1,-5.95%,
NCCCNc1ccc(Nc2nccc(Nc3cc(C4CC4)[nH]n3)n2)cc1,,5.8 µM (active)
CC[C@H](C)[C@H](NC(=O)[C@H]([C@@H](C)CC)N(C)C(C)=O)C(=O)N[C@H](C(=O)N[C@@H](CC(C)C)C(=O)[C@@]1(C)CO1)[C@@H](C)O,,0.058 µM (active)
CC(C)[C@@H](CS(=O)(=O)C(C)C)N1C(=O)[C@@](C)(CC(=O)O)C[C@H](c2cccc(Cl)c2)[C@H]1c1ccc(Cl)cc1,,6.51 µM (active) and 7.41 µM (active)
C=C1CCC2C(C)(C)C(O)CCC2(C)C1CCC(C)CCOC(C)=O (stereo not given),-9.96%,
O=C(CN1C(=O)C2(CCCC2)NCC1c1cc(F)cc(F)c1)Nc1ccc2c(c1)CC1(C2)C(=O)Nc2ncccc21 (stereo not given),-0.622%,
Cc1cccc(C)c1OCc1cc(C(=O)N2CCC(c3ccncc3)CC2)no1,-17.2%,
O=C(OCC1=CC(O)C2C=CO[C@@H](O[C@@H]3O[C@H](CO)[C@@H](O)[C@H](O)[C@H]3O)C12)c1ccccc1 (stereo not given in full),1.21%,
CC1CCC2(CO)C(C(=O)O)=CCCC2C1(C)CCc1ccoc1 (stereo not given),-11.3%,
C[C@H]1Oc2cc(cnc2N)-c2c(nn(C)c2C#N)CN(C)C(=O)c2ccc(F)cc21,-87.5%,13.2 µM (active)
CC1=CC2C(CC1OC1OC(CO)C(O)C(O)C1O)C(C)CC(=O)C2C(C)C (stereo not given),1.5%,
CC(C)(C)NC(=O)[C@@H](c1cccnc1)N(C(=O)c1ccco1)c1ccc(C(C)(C)C)cc1,4.2%,
OCC(CO[C@@H]1O[C@H](CO)[C@@H](O)[C@H](O)[C@H]1O)c1ccc2c(c1)OCO2 (stereo not given in full),-0.622%,
CC/C=C\C/C=C\C/C=C\CCCCCCCC(=O)OCC(O)COC1OC(CO)C(O)C(O)C1O (stereo not given),-3.16%,
CC1=CCC(C(C)(C)O[C@@H]2O[C@H](CO[C@@H]3O[C@@H](C)[C@H](O)[C@@H](O)[C@H]3O)[C@@H](O)[C@H](O)[C@H]2O)CC1 (stereo not given in full),2.56%,
CC(=O)CCC1=C(C)C(O[C@@H]2O[C@H](CO)[C@@H](O)[C@H](O)[C@H]2O)C(O)CC1(C)C (stereo not given in full),3.13%,
O=C(CC1C(=O)Nc2ccccc21)OC[C@H]1O[C@@H](OCCc2ccc(O)cc2)[C@H](O)[C@@H](O)[C@@H]1O (stereo not given in full),-0.494%,
CN1CCc2nc(C(=O)N[C@@H]3C[C@@H](C(=O)N(C)C)CC[C@@H]3NC(=O)C(=O)Nc3ccc(Cl)cn3)sc2C1,-49.4%,
COC(=O)CC1CC(c2ccc(O)cc2)=NO1 (stereo not given),-0.902%,
